Source: PubChem
Rows were chosen to be rich in hits. Some 19% of all compounds tested hit in one or more screens of this group.
ELG1 DNA repair: qHTS screen for small molecules that inhibit ELG1-dependent DNA repair in human embryonic kidney (HEK293T) cells expressing luciferase-tagged ELG1. Potency, µM (series often up to 46.1 µM), for inactives: top-dose activity change, negative = inhibition, actives largely listed as inhibitors. 2.3% of 330,000 active. HEK293T ELG1-luciferase reporter, luminescence, 16 h; DNA damage induced by 5-fluorouridine; note: potency is the fitted concentration of half-maximal effect; nearly all actives have a fitted effect of over 55% in size
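DMSO vehicle served as the neutral condition. Each well held 2,000 cells given 5-fluorouridine plus compound; after 16 hr at 37 °C/5% CO2, ONE-Glo was added and luciferase measured 30 min later.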
Giardia kill: Small Molecules that selectively kill Giardia lamblia: qHTS; Giardia lamblia trophozoite viability; activity change, % at 7.66 µM, hits read low; 0.15% of 340,000 active; AID 540267, 2011; in the data active = activity change below about -80%; inconclusive = between about -30% and that limit;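 note: parasites exposed to compound for two days anaerobically before the ATP read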
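Killing of trophozoites was scored by loss of ATP luminescence after a 48 hrs anaerobic exposure to compounds at 37 deg C, using 100 cells per well.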
TDP1 cell CPT: qHTS for Inhibitors of human tyrosyl-DNA phosphodiesterase 1 (TDP1): qHTS in cells in presence of CPT; chicken DT40 Tdp1-/-;hTDP1 cells + 20 nM CPT, ATP luminescence, 48 h; 12% of 420,000 active; Potency, µM (titrated, usually from 46.2 µM), inactives show at the top dose activity change, negative = growth inhibition, hits mostly inhibitors; AID 686979, 2013; note: potency is the fitted concentration of half-maximal effect; nearly all actives have a fitted effect of over 55% in size
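Chicken DT40 Tdp1-/- cells complemented with human TDP1, 400 cells/well, exposed to compounds plus 20 nM camptothecin for at least 48 h at 37 C; viability read as ATP content by CellTiter-Glo luminescence.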
IL1B secr inh: qHTS for Inhibitors of Inflammasome Signaling: IL-1-beta AlphaLISA Primary Screen; THP-1 LPS/ATP IL-1B secretion, AlphaLISA, 16 h; active compounds read low; AID 743279, 2014; activity change, % at 57.5 µM; 4.7% of 360,000 active; in the data active = activity change below about -50%; inconclusive = mostly about -30% to -49%
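THP-1 cells pretreated 1 hr with compounds (up to 57.5 uM final), then stimulated with LPS (250 ng/mL final) plus ATP (1.25 mM final); secreted IL-1B measured by AlphaLISA after 16 hr, decreased signal indicating inhibition.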
TDP1 block: qHTS Assay for Inhibitors of Tyrosyl-DNA Phosphodiesterase (TDP1); recombinant TDP1, AlphaScreen DNA substrate cleavage; Potency, µM (doses to about 130 µM), for inactives: at the highest dose activity change, negative = inhibition, usual class: inhibitors; 0.28% of 350,000 active; note: potency is the fitted concentration of half-maximal effect; nearly all actives have a fitted effect of over 40% in size
Target sequence (Q9NUW8 whole entry, looked up): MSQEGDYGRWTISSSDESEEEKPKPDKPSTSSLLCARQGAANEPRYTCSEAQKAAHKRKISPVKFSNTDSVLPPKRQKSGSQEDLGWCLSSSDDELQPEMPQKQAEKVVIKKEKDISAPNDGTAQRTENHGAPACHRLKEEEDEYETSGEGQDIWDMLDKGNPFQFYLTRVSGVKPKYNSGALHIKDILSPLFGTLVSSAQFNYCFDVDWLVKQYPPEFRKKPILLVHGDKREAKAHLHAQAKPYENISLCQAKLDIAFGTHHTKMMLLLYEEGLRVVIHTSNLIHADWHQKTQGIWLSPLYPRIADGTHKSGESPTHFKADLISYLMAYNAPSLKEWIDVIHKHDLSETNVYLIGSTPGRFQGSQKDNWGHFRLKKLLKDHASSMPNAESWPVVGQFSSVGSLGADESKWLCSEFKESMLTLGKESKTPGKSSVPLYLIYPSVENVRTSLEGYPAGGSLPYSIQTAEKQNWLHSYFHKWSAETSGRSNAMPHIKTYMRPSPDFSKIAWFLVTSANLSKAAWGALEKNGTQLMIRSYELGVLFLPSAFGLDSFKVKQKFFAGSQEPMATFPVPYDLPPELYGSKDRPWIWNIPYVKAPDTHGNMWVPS
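Enzyme-compound mixtures sat 15 min at room temperature, followed by a 5 min reaction with 15 nM final substrate and 10 min with AlphaScreen beads. Recombinant human Tdp1 was used at 1 nM final.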
TDP1 cell noCPT: qHTS for Inhibitors of human tyrosyl-DNA phosphodiesterase 1 (TDP1): qHTS in cells in absence of CPT. 15% of 420,000 active. DT40 Tdp1-/- hTDP1 cells, no CPT, ATP luminescence, 48 h. AID 686978, 2013. Potency, µM (doses to about 46.2 µM), without a hit: top-dose activity change, negative = growth inhibition, actives largely listed as inhibitors; note: potency is the fitted concentration of half-maximal effect; nearly all actives have a fitted effect of over 55% in size
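Luminescent ATP content (CellTiter-Glo) served as the growth readout. Knockout chicken DT40 cells expressing human TDP1 were exposed to compounds without camptothecin for a minimum 48 hr at 37 °C.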
* = called active by the depositor; [ ] = dose if it differs, or a comment. Unless noted, calls come from the whole dose curve; as a rule, active = well fitted curve in the direction sought with a large enough effect; inconclusive = small, poorly fitted or top-dose-only effect, or another doubt; inactive = no such curve, though single readings can be large; an effect the other way counts as inactive or inconclusive. % is set by controls: 0 for no effect and ±100 for the full control effect.

Screening COc1ccc(-c2noc(CCC(=O)NCCc3cccc(C)c3)n2)cc1 returned ELG1 DNA repair inconclusive, Giardia kill 25, TDP1 cell CPT inconclusive, IL1B secr inh 2, TDP1 block 5% and TDP1 cell noCPT -27%.
Screening CC(=O)NC(C)(c1ccccc1)c1nc(-c2ccncc2)cs1 (stereo not given) returned TDP1 cell CPT -8%, IL1B secr inh 3 and TDP1 cell noCPT -20%.
`CC1NC(=O)c2cc3ccccc3cc2-n2c1nc1ccc(F)cc1c2=O` (stereo not given) gave TDP1 cell CPT 18%, IL1B secr inh 2 and TDP1 cell noCPT -6%.
COc1cc(NC(=O)C2CCN(S(=O)(=O)c3cccs3)CC2)cc(OC)c1 was read as ELG1 DNA repair inconclusive, Giardia kill -2, TDP1 cell CPT 18µM*, IL1B secr inh -14 and TDP1 cell noCPT inconclusive.
Screening O=C(CSc1nc2c([nH]c3ccccc32)c(=O)n1-c1ccccc1F)Nc1ccccc1C(F)(F)F returned TDP1 cell CPT 16µM*, TDP1 block 8% and TDP1 cell noCPT 21µM*.
CCOC(=O)N1N=C(C)CC1(O)c1ccc(Cl)cc1 (stereo not given) was read as ELG1 DNA repair 4%, Giardia kill 1, TDP1 cell CPT 2%, IL1B secr inh -16, TDP1 block 6% and TDP1 cell noCPT 0%.
`Cc1ccc(C(=O)Nc2ccc(S(=O)(=O)N3CCOCC3)cc2)cc1Br` gave Giardia kill 15, TDP1 cell CPT -1% and TDP1 cell noCPT inconclusive.
For Cc1c(NC(=O)/C(C#N)=C/c2ccccc2)c(=O)n(-c2ccccc2)n1C the results were ELG1 DNA repair 12%, Giardia kill 26, TDP1 cell CPT 6%, IL1B secr inh -4, TDP1 block 5% and TDP1 cell noCPT -1%.
Screening COC(=O)c1[nH]c2ccccc2c1NC(=O)/C=C/c1ccc2c(c1)OCO2 returned ELG1 DNA repair inconclusive, Giardia kill 7, TDP1 cell CPT -29%, IL1B secr inh 19, TDP1 block 3% and TDP1 cell noCPT -22%.
CN(C)c1ccc(/C=C2\C=Cc3ccccc32)c(Cl)c1 was read as TDP1 cell CPT inconclusive and TDP1 cell noCPT 13µM*.
Screening COc1cccc(N(C(=O)c2ccco2)C(C(=O)NC2CCCC2)c2ccc(N(C)C)cc2)c1 (stereo not given) returned ELG1 DNA repair 2%, Giardia kill 18, TDP1 cell CPT inconclusive, IL1B secr inh -4, TDP1 block -5% and TDP1 cell noCPT 16µM*.
For CN(CCOC(=O)c1ccc2c(c1)OCO2)C(C)(C)C the results were ELG1 DNA repair -7%, Giardia kill -7, TDP1 cell CPT -3%, IL1B secr inh 3, TDP1 block -4% and TDP1 cell noCPT 6%.
C#CC(=O)N(c1ccc(OC)c(OC)c1)C(C(=O)NC1CCCC1)c1cccs1 (stereo not given) was read as ELG1 DNA repair inconclusive, Giardia kill 2, TDP1 cell CPT 0.73µM*, IL1B secr inh -106*, TDP1 block 3% and TDP1 cell noCPT 0.65µM*.
CCc1ccc2ncc3c(-c4ccccc4)nn(-c4ccccc4)c3c2c1 was read as TDP1 cell CPT inconclusive, TDP1 block -7% and TDP1 cell noCPT 13µM*.
`Cc1cnc(NC(=O)c2cc(S(=O)(=O)N(C)C)ccc2N2CCCC2)s1` gave ELG1 DNA repair inconclusive, Giardia kill 11, TDP1 cell CPT inconclusive, IL1B secr inh -64*, TDP1 block 4% and TDP1 cell noCPT inconclusive.
